Bioassay records as filed in PubChem BioAssay.
HCMV inh: human cytomegalovirus inhibition; hit rate 4.5% among 410,000; HFF cells, HCMV-luciferase reporter, 72 h; active compounds read low; AID 1259415; activity change, negative = inhibition, % at 57.5 µM; in the data active = activity change below about -60%; inconclusive = no clear call, values can overlap the other calls; inactive = above about -39%; also: % is scaled to controls: 0 for no effect and ±100 for the full control effect
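Cell-based, HFFs, 1000 cells/well, 16 h 37C; cpds in DMSO + HCMV-luc, MOI 1 PFU/cell; 72 h 37C; OneGlo luminescence after 5 min RT; norm. to buffer vs Salinomycin 10uM.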
Pf growth 48h: inhibits P. falciparum growth in the first generation, 48 h; P. falciparum luciferase growth in erythrocytes, 48 h; Potency, µM (top dose mostly 28.7 µM), for inactives: at the highest dose activity change, negative = inhibition, hits mostly inhibitors; AID 504832; hit rate 5.9% among 310,000; also: potency is read from the fitted curve at half-maximal effect; % is scaled to controls: 0 for no effect and ±100 for the full control effect
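Growth was read as firefly luciferase luminescence after a 48 h, 37 C, 5% CO2 exposure of compounds to reporter-bearing P. falciparum cultures (0.1% parasitemia, 2% hematocrit final) in Albumax-supplemented RPMI 1640.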
Cycloheximide cs: counter-screen for Shiga toxin inhibitors: cycloheximide protein synthesis inhibition; hit rate 12% among 300,000; AID 2314; max response, %; cell reporter, cycloheximide protein synthesis inhibition counterscreen; in the data active = max response mostly above about 13%, no sharp cut-off; inactive = mostly below about 14%; also: read at 38.3 µM for the half of the compounds with a filed dose; 0% is about no effect
Pf growth 96h: P. falciparum growth inhibition at 96 hours. Potency, µM (top dose mostly 28.7 µM), for inactives: at the top dose activity change, negative = inhibition, hits mostly inhibitors. hit rate 6.9% among 320,000. P. falciparum luciferase reporter growth, 96 h; also: potency is read from the fitted curve at half-maximal effect; % is scaled to controls: 0 for no effect and ±100 for the full control effect
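Compounds incubated with erythrocytes infected by luciferase-expressing P. falciparum (2% hematocrit, 0.05% parasitemia final) for 96 hours, 37 C in 5% CO2. Growth inhibition scored as decreased luciferase luminescence.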
Shiga inhibitor: blocks Shiga toxin action in Vero cells; AID 2315; inhibition, % at 38.7 µM; Vero cells, Shiga toxin protein synthesis inhibition reporter; hit rate 9.2% among 290,000; in the data active = inhibition mostly above about 28%, no sharp cut-off; inactive = mostly below about 43%; also: 0% is about no effect
Starred values were filed as active, the others as inactive; i = inactive; ? = inconclusive; . = no result shown; + = active, no number; [ ] = dose if it differs, or a comment. Sampled rows, rich in hits. Any-hit rate of the full collection: about 20%. Unless noted, calls follow the shape of the dose curve; as a rule, active = well fitted inhibition curve with a large enough effect; inconclusive = small, poorly fitted or top-dose-only effect, or another doubt; inactive = no such curve, though single readings can be large or run the other way.

SMILES	HCMV inh	Pf growth 48h	Cycloheximide cs	Pf growth 96h	Shiga inhibitor
O=C(/C=C/c1ccco1)NC(=S)Nc1ccccc1O	21.0	91.2%	19.2*	22.9%	92.0*
COC(=O)[C@@]1(Cc2ccc(F)cc2)[C@H]2c3cc(C(=O)N4CCCC4)n(CC4CC4)c3C[C@H]2CN1C(=O)c1ccccc1	-15.2	.	.	.	.
O=C(COC(=O)c1cccc2ccccc12)NCCCc1ccccc1	5.8	12.4%	1.8	36.0%	-4.2
C=Cc1ccc(COc2ccc3oc(-c4ccccc4)c(C(=O)OCC)c3c2)cc1	16.8	.	.	.	.
Cc1cc(/C=N/n2cnnc2)c(C)n1-c1ccc(OCc2ccccc2F)cc1	-92.9*	?	25.8*	17.9%	24.9
CCOC(=O)CNC(=O)Cn1cnc2c(nnn2-c2ccc(F)cc2)c1=O	-27.0	-1.4%	6.0	?	22.7
COc1ccc(Cl)cc1NC(=S)NNC(=O)c1cccs1	-7.4	?	23.0*	?	43.4*
COCCNC(=S)NNc1ccccc1[N+](=O)[O-]	30.7	0.0%	17.9	60.3%	44.7
CC(C)(C)c1csc(NC(=O)c2cccnc2Cl)n1	41.8	.	.	.	.
CC(=O)C(CC(=O)N1CCCc2ccccc21)C(=O)Nc1ccc(F)cc1 (stereo not given)	5.3	1.7%	-3.0	.	-12.6
COc1ccccc1CNC(=S)NCCc1ccccc1	?	12.2%	12.5	0.9%	46.7*
CCOC(=O)c1cn(CC)c2ccc(Br)cc2c1=O	7.9	5.22µM*	1.2	11.7µM*	22.6
CCn1c(/C=C\c2ccccc2C)nc2ccccc2c1=O	-9.2	?	23.4*	27.3%	81.7*
COC(=O)Cn1nnnc1-c1nc2cc(C)c(C)cc2[nH]c1=O	-5.9	.	.	.	.
Cc1ccc(CSc2nc(-c3ccc(C(C)(C)C)cc3)nc3cc(=O)[nH]n23)cc1	-105.4*	.	.	.	.
COc1ccc(C(=O)NC2CCCCCC2)cc1S(=O)(=O)Nc1ccc(Br)cc1	32.3	?	17.9*	.	56.4*
COC(=O)C1=C(C)C(c2ccc(OC)cc2)NC(=S)N1 (stereo not given)	24.5	-4.8%	-1.9	?	-14.0
COc1ccc(OCCn2cnc3ccccc32)cc1	10.7	-0.8%	9.5*	?	33.2*
CCOC(=O)C1=C(Cc2ccc(Cl)cc2)C(=O)c2ccccc2C1=O	.	?	12.3	.	40.2
Cc1ccc(-c2nn(-c3ccccc3)cc2/C=C(\C#N)C(=O)NCc2ccccc2)cc1	2.0	14.1%	-0.6	44.4%	9.0
Cc1ccc(OCCn2cc(/C=C/C(=O)O)c3ccccc32)cc1	23.4	-1.6%	-2.4	?	-3.6
Cc1cc(C(=O)CSc2n[nH]c(N)n2)c(C)n1-c1ccc(F)cc1	?	53.6%	40.3*	?	61.3*
N#Cc1ccc2c(c1)C[C@]1(CCCCN3C(=O)c4ccccc4C3=O)Oc3c(c(=O)oc4ccccc34)C2O1	.	1.69µM*	-1.2	-18.6%[5.75 µM]	i
COc1ccc(CC(=O)Nc2cc(-c3cn4cccnc4n3)ccc2C)cc1OC	-18.5	.	.	.	.
Cc1cccc(C(=O)Nc2cccc(-c3ccc4nncn4n3)c2)c1	-10.5	8.4%	3.8	-0.3%	-5.8
SMILES	HCMV inh	Pf growth 48h	Cycloheximide cs	Pf growth 96h	Shiga inhibitor
O=C(CSc1n[nH]c(=O)[nH]c1=O)Nc1cccc(S(=O)(=O)N2CCOCC2)c1	-3.5	4.8%	-3.0	3.3%	3.0
COc1cc(C(=O)N[C@H](C(=O)NC2CCCCCC2)C(C)C)cc(OC)c1OC	18.8	.	5.9	11.7µM*	-5.1
C/C(=N\NC(=O)c1ccccc1-n1cccc1)c1ccccn1	-99.2*	.	.	.	.
Cn1c(C(=O)c2ccccc2[N+](=O)[O-])nc2ccccc21	146.6	9.8%	3.7	-22.4%	15.5
c1ccc2oc(-c3ccc4nc[nH]c4c3)nc2c1	256.3	237.6%	39.5*	-24.9%	74.8*
COc1ccc(Cn2nnc(C(=O)Nc3ccc4c(c3)OCCO4)c2N)cc1Br	54.1	-17.5%	16.6*	11.7µM*	27.4
COc1cccc(/C=N/NC(=O)c2cc3c(OC)ccc(OC)c3[nH]2)c1O	-99.2*	.	9.5	?	11.1
